Test results: PubChem BioAssay (NCI)
This is part of a sample that, as a whole, favours compounds with a hit. Of some 83,000 tested, about 20% had one in any assay.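 Values shown are percent growth following 48 h exposure of cells in 96-well plates to a single concentration of compound; below 10 was considered active.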 Activity calls are given as the source filed them.

Legend:
Assay in all cases: NCI-60 one-dose screen, 48 h (100 = growth as untreated, 0 = no growth, -100 = all killed)
Conditions in all cases: 10 µM unless noted
[1] = system: HCT-15 colon
[2] = system: HT29 colon
[3] = system: SNB-75 CNS
[4] = system: SNB-19 CNS
[5] = system: U251 CNS
[6] = system: PC-3 prostate
[7] = system: SK-MEL-5 melanoma
[8] = system: UACC-62 melanoma
[9] = system: LOX IMVI melanoma
[10] = system: SK-MEL-28 melanoma
[11] = system: SK-MEL-2 melanoma
[12] = system: EKVX NSCLC
[13] = system: UO-31 renal
[14] = system: TK-10 renal
[15] = system: ACHN renal
[16] = system: CAKI-1 renal
[17] = system: A498 renal
[18] = system: CCRF-CEM leukemia
[19] = system: MOLT-4 leukemia
[20] = system: SN12C renal

Measured: growth

COc1ccc(Cn2cc(C(=O)N=Nc3c(O)[nH]c4ccc(Br)cc34)nn2)cc1
inactive: [1] 105% | [2] 88.5% | [3] 112% | [4] 97.3% | [5] 105% | [6] 99.8% | [7] 98.3% | [8] 97.2% | [9] 107% | [10] 115% | [11] 98.1% | [12] 106% | [13] 91.5% | [14] 97.6% | [15] 110% | [16] 97.7% | [17] 97.1% | [18] 92.5% | [19] 80.6%

CCN(CC)CCCC(Nc1c2ccc(Cl)cc2nc2ccc(OC)cc12)c1ccncc1 (stereo not given)
inactive: [1] 54.8% | [2] 43.7% | [3] 87% | [4] 81% | [5] 79.3% | [6] 66.6% | [7] 88.4% | [8] 103% | [9] 63% | [10] 85.6% | [11] 108% | [20] 63.5% | [13] 54.3% | [14] 81.8% | [15] 57% | [16] 90.2% | [17] 81.8% | [18] 59.8% | [19] 18.3%

CN1CCN(c2ccc(Nc3ncc4[nH]c(=O)n(Cc5ccccc5N)c4n3)cc2)CC1
inactive: [1] 106% | [2] 80.2% | [3] 39.9% | [4] 107% | [5] 100% | [6] 83.1% | [7] 101% | [8] 97.6% | [9] 88.7% | [10] 111% | [11] 104% | [12] 102% | [13] 62.5% | [14] 86.4% | [15] 89.9% | [16] 66.4% | [17] 66.4% | [19] 93.4%

C=CCn1c(SCC(=O)Nc2ccc(C(=O)/C=C/c3ccc(Cl)cc3)cc2)nnc1-c1ccc(Cl)c(Cl)c1
inactive: [1] 78.8% | [2] 71.6% | [3] 73.9% | [4] 85.3% | [5] 81% | [6] 51.8% | [7] 82.3% | [8] 62.4% | [9] 72.2% | [10] 101% | [11] 76.6% | [12] 79.7% | [13] 54.4% | [14] 86.2% | [15] 87.7% | [16] 63.5% | [17] 83.9% | [18] 52.9% | [19] 45.5%

Nc1nc(Nc2ccc([N+](=O)[O-])cc2O)nc(C(Cl)(Cl)Cl)n1
inactive: [1] 53.3% | [2] 106% | [3] 62.6% | [4] 80.2% | [5] 73.3% | [6] 91.6% | [7] 72.7% | [8] 41.1% | [9] 44.8% | [10] 60% | [11] 79% | [20] 80.6% | [13] 71.7% | [14] 92.4% | [15] 79.7% | [16] 46.3% | [17] 36.5% | [18] 19.3% | [19] 25.8%

CC(=O)c1ccc(Nc2nccc(-c3ccc(Cl)cc3)n2)cc1
active: [17] 7.16%
inactive: [1] 82.3% | [2] 86.2% | [3] 105% | [4] 98% | [5] 78.4% | [7] 102% | [8] 86.5% | [9] 90.7% | [10] 113% | [11] 98.1% | [20] 100% | [13] 93.1% | [14] 85.5% | [15] 92.3% | [16] 92.6% | [18] 84.4% | [19] 83.8%

CCOC(=O)CSc1nc2sc3c(c2c(=O)n1-c1ccccc1)CCCCC3
inactive: [1] 104% | [2] 102% | [3] 112% | [4] 89.2% | [5] 93.4% | [7] 97.6% | [8] 99.5% | [9] 101% | [10] 112% | [11] 103% | [12] 103% | [20] 95.1% | [13] 84.1% | [14] 102% | [15] 102% | [16] 102% | [17] 105% | [18] 97% | [19] 102%

O=C(O)c1cc2ccccc2s1
inactive: [1] 106% | [2] 110% | [3] 97.9% | [4] 111% | [5] 95.9% | [7] 104% | [8] 107% | [9] 99.6% | [10] 117% | [11] 127% | [12] 106% | [20] 106% | [13] 94.5% | [14] 123% | [15] 103% | [16] 94.7% | [17] 108% | [18] 100% | [19] 100%
